Most compounds without a hit are left out; they make up all but 4.1% or so of the library.
SUMO Mot1 rescue – inhibitors of SUMOylation pathway: yeast Mot1-301 growth rescue | S. cerevisiae Mot1-301 growth rescue, ATP luminescence, 38.5C; percent above DMSO median, 100 means doubled | growth rescue, % at 18.8 µM | 320,000 compounds, 1% hits | AID 2716;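 active = every valid replicate shows activation above 250% relative to neutral control wells; inactive = the rest, any valid replicate at or below 250%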;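 note: OY570 slx delta 5 strain wells were the positive control but not used for scaling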
MEKK2 WT-MEK5 – raises or lowers MEK5 binding to wildtype human MEKK2 PB1 domain. Q9Y2U5. binding response (% of control), % at 10 µM. bead flow cytometry, Alexa488-MEK5 binding to MEKK2 WT; actives lie on both sides. 290,000 compounds, 1.1% hits; in the data active = binding response below about 67% or above about 130%
MEKK3 PB1 HTS – modulators (inhibitors or enhancers) of MEK5 binding to human MEKK3 PB1 domain | bead-based flow cytometry, Alexa488-MEK5 binding to MEKK3; actives lie on both sides; 0 = blocked by unlabeled MEK5, 100 = vehicle | binding response (% of control), % at 10 µM | Q99759 | 290,000 compounds, 1.4% hits;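 active = binding response more than 3 SD above or below the average of its plate-row segment, actives on both sides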;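 note: Alexa488 bead fluorescence after subtracting the streptavidin-only scavenger bead signal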
MEKK2mut PB1 HTS – signal of MEK5 binding to mutant human MEKK2 PB1 domain; bead flow cytometry, Alexa488-MEK5 binding to MEKK2 mutant; percent response, % at 10 µM; 290,000 compounds, 0.35% hits; AID 1530; in the data active = percent response above about 24%, passing the limit was not always enough
CHT PAM – allosterically activates the human high affinity choline transporter; CHT-expressing cells, membrane potential dye, choline EC20; active compounds read high; LV-AA mutant CHT in HEK293 cells; 310,000 compounds, 0.49% hits; B-score at 10 µM;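 active = initial fluorescence not abnormally high and integrated response B-score, plate-corrected, over 3 SD above library mean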
Target sequence (Q9GZV3 whole entry, looked up): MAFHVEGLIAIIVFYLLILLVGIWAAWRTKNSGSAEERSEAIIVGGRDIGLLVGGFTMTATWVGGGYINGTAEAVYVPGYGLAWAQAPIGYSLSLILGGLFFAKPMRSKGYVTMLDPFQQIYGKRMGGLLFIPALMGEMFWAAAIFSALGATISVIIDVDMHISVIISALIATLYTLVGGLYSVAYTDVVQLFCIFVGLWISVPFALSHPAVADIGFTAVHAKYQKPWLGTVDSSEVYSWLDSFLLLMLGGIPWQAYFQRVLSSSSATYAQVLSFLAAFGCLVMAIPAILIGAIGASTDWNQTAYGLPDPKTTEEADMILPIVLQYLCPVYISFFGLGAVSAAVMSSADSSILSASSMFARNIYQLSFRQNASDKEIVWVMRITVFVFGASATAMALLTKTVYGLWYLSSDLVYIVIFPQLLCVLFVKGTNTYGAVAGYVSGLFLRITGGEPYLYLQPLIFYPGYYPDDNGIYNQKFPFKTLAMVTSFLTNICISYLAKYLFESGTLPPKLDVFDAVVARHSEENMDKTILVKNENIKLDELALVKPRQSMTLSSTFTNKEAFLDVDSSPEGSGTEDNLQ
CHT block – inhibits the human high affinity choline transporter; CHT-expressing cells, membrane potential dye, choline response; active compounds read low; 310,000 compounds, 0.86% hits; AID 488975; B-score at 10 µM;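 active = B-score over 3 SD under the library average, and starting fluorescence ratio not unusually high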;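 note: choline stimulus applied at its EC90 after an EC20 pre-addition; B-score computed on integrated fluorescence ratio after choline addition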
Yeast Mot1 SUMO – yeast SUMO pathway inhibition in dose response. shares compounds with SUMO Mot1 rescue. S. cerevisiae Mot1-301 galactose growth, ATP luminescence, 24 h; -100 = growth of slx-deleted rescue strain. growth activity, percent, % at 42 µM. 2,300 tested, under 10 active. AID 493004;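 active = Signal drops as the depositor expects, and the fitted half-maximal dose is no more than ten times the top valid tested dose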;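 note: more negative values mean stronger growth rescue toward the control strain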
Starred values were filed as active, the others as inactive; i = inactive; · = no result shown; + = active, no number; [ ] = dose if it differs, or a comment.

SMILES	SUMO Mot1 rescue	MEKK2 WT-MEK5	MEKK3 PB1 HTS	MEKK2mut PB1 HTS	CHT PAM	CHT block	Yeast Mot1 SUMO
CN(C)CCC(=O)N1c2ccccc2Sc2ccc(C(F)(F)F)cc21	-12.5	102.0	97.0	3.0	i	i	·
O=S(=O)(NCC1CCCO1)c1cc(Cl)ccc1Br (stereo not drawn)	466.6*	103.0	102.0	8.0	i	i	0.8
O=C(CCc1ccc(O)cc1)N/N=C/c1coc2ccccc2c1=O	33.5	99.0	101.0	-2.0	i	i	·
C(=N\Nc1nncc2ccccc12)/c1ccccc1	-6.3	124.0	125.0	25.0	i	i	·
COc1ccc(Cn2c(C)ccc2C)cc1	28.6	88.0	83.0	-9.0	i	i	·
Cc1ccc(S(=O)(=O)NCC(=O)OCC(=O)c2ccc(Br)s2)cc1	746.6*	106.0	108.0	2.0	i	i	0.3
COc1ccc2c(CC(=O)Nc3ccc(OC)c(NS(=O)(=O)c4ccc(F)cc4)c3)coc2c1	559.6*	93.0	88.0	-12.0	i	i	-0.5
Cc1[nH]n(-c2ccc([N+](=O)[O-])cc2)c(=O)c1/C=N/N1CCOCC1	-23.9	93.0	89.0	-7.0	i	i	·
CCSCc1nnc(SCC(=O)c2ccc(OC)cc2)n1C	9.5	·	·	·	i	i	·
COc1ccc([N+](=O)[O-])cc1NC(=O)C(C)OC(=O)C1CCC1 (stereo not drawn)	0.9	·	·	·	i	i	·
CCC(C)[C@H](NC(=O)NCc1ccco1)C(=O)OC (stereo partly drawn)	-11.1	101.0	99.0	5.0	i	i	·
COC(=O)CN(C(=S)Nc1ccc(F)cc1)C1CC(=O)N(c2ccccc2)C1=O (stereo not drawn)	652.7*	101.0	103.0	-1.0	i	i	-0.2
OC(COc1cccc2ccccc12)CN1CCN(c2cccc(Cl)c2)CC1 (stereo not drawn)	96.3	99.0	100.0	6.0	i	i	·
O=C(NC1CCc2ccccc21)c1cc(COc2ccc(F)cc2F)on1 (stereo not drawn)	396.1*	101.0	107.0	-3.0	i	i	0.1
CCOc1cc(/C=N/O)ccc1OCc1ccc(F)cc1	2.6	108.0	108.0	2.0	i	i	·
COC(=O)[C@@H]1CCCN1C(=O)CCc1nnc(CCC2CCCCC2)o1	-12.4	98.0	102.0	-1.0	i	i	·
C=CCn1c(=N)c(C#N)cc2c(=O)n3ccccc3nc21	234.9	104.0	97.0	5.0	i	i	·
O=C(CCC(=O)Nc1ccc(F)cc1)N/N=C/c1cccs1	544.5*	104.0	104.0	4.0	i	i	1.3
O=C(O)CCC(NC(=O)c1ccc(Cl)cc1)C(=O)O (stereo not drawn)	+	102.0	105.0	1.0	i	i	0.1
Cc1ccc(-n2nnnc2C(Cl)(Cl)c2nnnn2-c2ccc(C)cc2)cc1	+	103.0	105.0	3.0	i	i	-0.4
CC1(C)Oc2ccc3ccc(=O)oc3c2/C(=C/Nc2ccc(O)cc2)C1=O	983.5*	99.0	97.0	-2.0	i	i	0.2
C/C(=N\Nc1cc(N2CCOCC2)nc(C)n1)c1ccc(F)cc1	-2.4	115.0	106.0	2.0	i	i	·
Cc1ccc([C@@H]2CC=C(C(=O)O)[C@H](c3ccc(F)cc3)N2S(=O)(=O)c2ccc(C)cc2)cc1	-16.0	·	·	·	i	i	·
COc1ccc(S(=O)(=O)N2CCOCC2)cc1NC(=O)CSc1nnc2n1CCCCC2	-3.0	·	·	·	·	·	·
Cc1ccc(C(=O)NCC(=O)Nc2ccc3c(c2)OCCO3)cc1	579.6*	·	·	·	i	i	-0.1[21 µM]
SMILES	SUMO Mot1 rescue	MEKK2 WT-MEK5	MEKK3 PB1 HTS	MEKK2mut PB1 HTS	CHT PAM	CHT block	Yeast Mot1 SUMO
CCS(=O)c1ccccc1C(=O)O (stereo not drawn)	391.5*	96.0	99.0	3.0	i	i	-0.1
COCC(=O)n1nc(-c2ccc(Cl)cc2)nc1NCc1ccc(F)cc1	539.0*	99.0	105.0	-1.0	i	i	-0.8
FC(F)(F)c1nc2ccccc2n2c(-c3ccc(Cl)cc3Cl)nnc12	+	107.0	108.0	17.0	i	i	-0.4
COc1ccc2c(c1)[C@H]1[C@H](CO2)[C@H](c2ccccc2)[C@]2(C)C(=O)Nc3cc(F)ccc3C(=O)N12	375.5*	·	·	·	·	·	-1.0
O=C(CN(Cc1ccccc1F)C(=O)c1csnn1)NCc1ccc2c(c1)OCO2	-28.1	106.0	106.0	13.0	i	i	·
Cc1ccc(C)c(-n2nnnc2SCC(=O)Nc2c(C)n(C)n(-c3ccccc3)c2=O)c1	376.7*	94.0	98.0	0.0	i	i	-0.2
CCC(Sc1nc(C)cc(C)n1)C(=O)Nc1nccs1 (stereo not drawn)	-31.7	106.0	104.0	2.0	i	i	·
Nc1nncn1C(=O)CCc1ccccc1	-6.7	94.0	101.0	-1.0	i	i	·
COc1ccc(N(C)C(=O)Cn2c(=O)oc3ccccc32)c(OC)c1	2.8	104.0	103.0	3.0	i	i	·
COc1ccc(C2C=C(C34CC5CC(CC(C5)C3)C4)NC(=S)N2)cc1 (stereo not drawn)	-10.5	96.0	94.0	-3.0	i	i	·
CC(C1CC2CCC1C2)n1c(-c2cccs2)n[nH]c1=S (stereo not drawn)	41.7	102.0	100.0	-1.0	i	i	·
Cc1cccc(NC(=O)C2c3ccccc3Oc3ccccc32)n1	439.8	87.0	99.0	-11.0	i	i	·
O=C1NC2(CCCCC2)NN1c1ccccc1	479.1*	104.0	100.0	5.0	i	i	0.5
CCc1c(OC(C)=O)c2ccccc2n(C)c1=O	-4.9	101.0	100.0	-1.0	i	i	·
Cc1occc1-c1nnc(SCC(=O)Nc2ccccc2)n1Cc1ccccc1	196.5	100.0	99.0	2.0	i	i	·
O=C(COC(=O)C1CC(=O)N(Cc2ccccc2)C1)Nc1ccccc1F (stereo not drawn)	543.8*	95.0	91.0	-7.0	i	i	-0.2[21 µM]
Cc1ccccc1Cn1cc(NC(=O)c2cc3nc(-c4ccco4)cc(C(F)(F)F)n3n2)cn1	360.0*	102.0	105.0	7.0	i	i	0.0
O=c1cnc2ccccc2n1Cc1ccccc1C(F)(F)F	514.9*	100.0	102.0	-3.0	i	i	0.2
Cc1cccc(C(=O)NC(C(=O)Nc2ccccc2N2CCOCC2)C(C)C)c1 (stereo not drawn)	-11.0	95.0	103.0	-3.0	i	i	·
CCOC(=O)C(NC(=O)c1ccccc1)(N1CCOCC1)C(F)(F)F (stereo not drawn)	+	101.0	101.0	1.0	i	i	0.0

Source: PubChem (several laboratories)
